# Most compounds without a hit are left out; they make up all but 4.5% or so of the library.
# NALP3 yeast inh: NALP3 inhibition in yeast. Yeast reconstituted NLRP3/ASC/caspase-1, beta-gal luminescence, 24 h. 330,000 tested, 0.39% active. inhibition, % at 10 µM;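 active = inhibition of 50% or more; inactive = inhibition below 50%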;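 note: plate controls were induced DMSO wells for no effect and uninduced yeast grown without galactose for full effect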
# tim10-1 inh: tim10-1 yeast growth inhibition | S. cerevisiae tim10-1 ts strain growth, BacTiter-Glo, 24 h | inhibition, % at 20 µM | 330,000 tested, 2.2% active | AID 463190;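 active = inhibition of at least 40%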;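 note: mutant grown at 25 °C; 0% = DMSO wells with yeast and 100% = wells holding no yeast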
# SKKanGAS inh: blocks kanamycin growth of S. pyogenes SKKanGAS strain; 300,000 tested, 1.3% active; inhibition, % at 7.5 µM; BacTiter-Glo, 6 h;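 active = mean replicate score, as percent of positive control median, at least 50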;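 note: strain carries kanamycin resistance gene driven by streptokinase promoter and grows in 40 µg/ml kanamycin; loss of luminescence reflects streptokinase promoter inhibition or plain growth inhibition; 0% = median of DMSO wells and 100% = positive control at its reference dose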
# TIM10 inh: inhibits growth of TIM10 yeast strain. S. cerevisiae TIM10 strain growth, BacTiter-Glo luminescence, 24 h. inhibition, % at 10 µM. 330,000 tested, 1.4% active. AID 463195;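 active = inhibition of 40% or more at the single tested concentration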;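 note: wild-type TIM10 isogenic control strain grown at permissive 25 °C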
# PfHsp90 yeast 2: growth inhibition of yeast expressing Plasmodium Hsp90; AID 504621; 310,000 tested, 0.32% active; S. cerevisiae expressing PfHsp90, BacTiter-Glo ATP, 48 h; yeast lacking PDR1 and PDR3 efflux regulators; inhibition, % at 9.4 µM;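 active = every replicate shows inhibition above about 80%, whatever the replicate mean, limit read from the data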;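 note: 0% = DMSO neutral controls and 100% = 20 µM radicicol positive controls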
# tim23-1 inh: tim23-1 yeast growth inhibition. S. cerevisiae tim23-1 growth, BacTiter-Glo luminescence, 24 h. inhibition, % at 20 µM. 330,000 tested, 1.3% active;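 active = growth inhibition of the mutant yeast at or above 50%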;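 note: temperature-sensitive mutant grown at 25 °C; plate controls were DMSO-treated mutant yeast for no effect and medium wells lacking yeast for full effect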
# tim10-1 conf: confirmation of tim10-1 mutant yeast growth inhibitors; inhibition, % at 20 µM; 7,400 tested, 56% active; shares compounds with tim10-1 inh; S. cerevisiae tim10-1 ts strain growth, BacTiter-Glo, 24 h;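 active = inhibition of yeast growth at or above a set limit in either of two repeat tests at 20 µM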;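 note: tim10-1 mutant grown at permissive 25 °C to find synthetic lethal compounds; 0% = DMSO yeast wells and 100% = medium wells without yeast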
# * hit, by the source's call; . = no result given.
SMILES,NALP3 yeast inh,tim10-1 inh,SKKanGAS inh,TIM10 inh,PfHsp90 yeast 2,tim23-1 inh,tim10-1 conf
COc1cccc(CN2CCC(n3nccc3NC(=O)CCCc3ccccc3)CC2)c1,9.1,5.1,-6.3,2.0,47.9,-9.3,.
Cc1ccc(/C=N/NC(=O)CSc2nc3ccccc3s2)o1,18.6,12.0,-1.7,21.1,8.1,15.8,.
Cc1ccc(C(=O)c2oc3ccc(Cl)cc3c2NC(=O)CN2CCN(C)CC2)cc1,27.1,49.0*,16.2,2.6,14.7,23.4,16.9
CCOC(=O)C1CCN(C(=O)C2CCN(S(=O)(=O)c3cc(Cl)ccc3OCC)CC2)CC1,2.9,9.1,-6.9,5.0,2.4,21.1,.
CCOCCCn1c(C)nc2c(c1=O)c1nc3ccccc3nc1n2-c1ccc2c(c1)OCCO2,4.6,9.1,9.2,18.3,.,11.6,.
CCC(=O)N1CCc2cc(S(=O)(=O)N3CCCCC3CC)ccc21 (centres undefined),11.1,34.8,4.5,8.7,-5.6,36.1,.
CC1(C)CSC(=NCCc2ccccc2)N1,-10.4,8.3,1.2,-13.5,1.8,2.8,.
Cc1cc(/C=C2/SC(=S)N(c3cccc(C(F)(F)F)c3)C2=O)c(C)n1-c1cccnc1,3.5,49.7*,10.1,30.1,2.2,27.1,25.1
COc1cccc(-c2cc(C(=O)Nc3cc(OC)c(OC)c(OC)c3)no2)c1,13.1,50.5*,.,25.3,-10.0,45.4,41.8*
O=C(O)c1ccc(Cl)c(NCc2cccnc2)c1,10.8,-21.1,-1.4,-5.7,5.2,-2.0,.
COc1ccc(-c2cc(C(=O)Nc3ccccc3N3CCOCC3)c3ccccc3n2)cc1OC,-1.2,42.0*,18.1,30.4,-20.3,14.2,25.4
CCOc1ccc(NC2=C(OC)C(=O)c3ccccc3C2=O)cc1,6.1,44.3*,14.1,8.1,3.9,28.6,9.1
Cc1cccc(/C=C2\Sc3ccc(C(=O)N4CCCCC4)cc3N(C)C2=O)c1,12.5,45.4*,1.5,0.3,12.3,33.4,-2.1
COC(=O)c1ccccc1N=Nc1c(C)noc1C,23.4,24.6,5.9,-2.8,20.8,11.9,.
CCc1nnc(NC(=O)Cc2ccc(S(=O)(=O)N3CCCCC3)cc2)s1,-8.3,-0.8,.,-7.0,-7.8,-1.4,.
Cc1ccc(Cn2c(=S)[nH]c3ccc(N4CCOCC4)cc3c2=O)o1,5.8,45.5*,9.1,15.4,.,13.6,22.1
COc1ccc(CNC(=O)COC(=O)CNC(=O)c2sc3ccccc3c2Cl)cc1OC,12.1,-0.7,.,-9.8,18.0,4.4,.
O=S(=O)(c1ccc2[nH]ccc2c1)N1CCCCCC1,-25.0,43.9*,-5.3,17.6,-32.8,38.8,6.1
COc1ccc(OCC(=O)Nc2ccc(N3CCN(Cc4ccccc4F)CC3)cc2)cc1,0.3,-12.1,-0.9,7.3,4.6,-2.7,.
CCN(CC)C(=O)c1c(-c2ccccc2)oc2ccc(OC)cc12,-5.6,41.1*,2.0,24.0,4.4,43.6,21.1
CC(C)c1ccccc1N=C1SCCCN1C(=O)c1cccc(N2C(=O)CCC2=O)c1,3.3,22.6,-8.1,11.4,.,-0.9,.
Nc1nonc1-n1nnc(C(=O)N/N=C/c2ccccc2F)c1CN1CCc2ccccc21,17.9,46.0*,15.3,-5.2,3.8,33.4,16.4
Cc1nc2ccccn2c1C(=O)NN,10.0,4.8,-8.8,-16.5,14.6,8.9,.
COc1ccc(OC)c(NC(=O)c2cccc3c2C(=O)N(C2CCCCC2)C3)c1,21.2,53.8*,1.0,25.1,5.9,28.7,11.2
COc1ccc2c(c1)CCC/C2=N\Nc1nc(C(=O)NN)cs1,3.0,41.0*,15.4,24.9,.,28.1,38.2*
CCOC(=O)N1CCC(NC(=O)c2ccccc2C(=O)O)CC1,-1.9,12.2,14.3,12.7,2.0,7.1,.
CC(=O)c1ccc(OC(C)C(=O)OCC(=O)NCCc2ccccc2)cc1 (centres undefined),2.1,2.7,.,1.9,-9.7,9.4,.
Cc1c(O)cc2n(c1=O)-c1ccc(Cl)cc1C2(C)C,0.8,21.8,5.1,26.2,8.7,23.7,.
CN(C(=S)Nc1ccc(Oc2ccccc2)cc1)C1CCCCC1,29.6,40.3*,-4.5,27.3,-2.3,21.4,19.1
